This passage reports outcome results from PubChem BioAssay (EPA / NIEHS).

SMILES strings stand for the structures. Inconclusive results are not listed. Activity calls are given as the source filed them. How the source made its calls: active means hit-call score of the fitted dose curve at least 0.9, where 1 is the maximum; inconclusive means response in the unintended direction; inactive means score below 0.9.

Sequence of human Vitamin D Receptor (VDR), VDR (gene 7421) (P11473 whole entry, looked up, the tested form may be a part): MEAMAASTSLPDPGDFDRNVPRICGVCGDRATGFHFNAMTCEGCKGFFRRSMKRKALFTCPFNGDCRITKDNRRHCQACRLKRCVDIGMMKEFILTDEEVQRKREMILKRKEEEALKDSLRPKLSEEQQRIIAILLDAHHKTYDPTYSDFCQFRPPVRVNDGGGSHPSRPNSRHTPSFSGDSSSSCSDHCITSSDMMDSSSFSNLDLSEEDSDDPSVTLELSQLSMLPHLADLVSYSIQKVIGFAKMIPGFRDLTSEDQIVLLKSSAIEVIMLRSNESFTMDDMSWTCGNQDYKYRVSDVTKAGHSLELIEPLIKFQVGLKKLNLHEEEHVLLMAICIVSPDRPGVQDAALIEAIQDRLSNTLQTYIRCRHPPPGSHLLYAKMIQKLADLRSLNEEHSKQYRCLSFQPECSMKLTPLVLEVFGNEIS

This assay concerns the target human Vitamin D Receptor (VDR), VDR (gene 7421) (UniProt P11473). Briefly: ATG_VDR_TRANS: Attagene TRANS-FACTORIAL HepG2 Assay for human Vitamin D Receptor (VDR) (AID 2283022). The essentials:
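Steps: transfect HepG2 with GAL4-UAS-driven reporter constructs; dose compounds 24 h; isolate RNA, reverse-transcribe, PCR-amplify with 6-FAM-labelled primer extension and HpaI digestion; quantify fragments by capillary electrophoresis relative to DMSO.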
For `NS(=O)(=O)c1cc(C(=O)O)c(NCc2ccco2)cc1Cl`, the molecule was classed as inactive.
Take `Cc1ccncc1`: the outcome was inactive.
Turning to `C=C(C)C(=O)OCCOCCOC(=O)C(=C)C`, the result was inactive.
For the molecule `CCCCCCCCCO`, the outcome was inactive.
For `C=C(C)C(=O)OCCN(C)C` the value was “inactive”; for `CC(=O)C1=C(C)[C@@H]2C[C@@]3(C1)[C@H](C)CC[C@H]3C2(C)C`, “inactive”; for `CC(=O)c1ccc(O)cc1`, “inactive”.
With `CC(C)CCOC(=O)CC(C)C`, the outcome was inactive.
On to `C=C(C)C(=O)OCCC(C)OC(=O)C(=C)C` (configuration not stated), for which the call was inactive.
`C=CC(C)(CCC=C(C)C)OC(=O)CC` (configuration not stated): the molecule was called inactive.
In the case of `CCc1cccc(O)c1`, the call was inactive.
Regarding `CCC(CC)CO`, the result was inactive.
`COc1ccc(N)c(C)c1`: the result was inactive.
As for `C=CCOC(=O)/C=C\C(=O)OCC=C`, the molecule was classed as inactive.
Turning to `[Cl][Dy]([Cl])[Cl]`, the call was inactive.
With `COC(=O)C(C)Oc1ccc(Oc2ncc(C(F)(F)F)cc2Cl)cc1` (configuration not stated), the outcome was inactive.
For the molecule `CC(C)(C)c1ccc(S)cc1`, the molecule was classed as inactive.
As to `CC1=C(C=O)C(C)(C)CCC1`, the molecule was called inactive.
For `CCCCOCCOC(=O)c1ccccc1C(=O)OCCOCCCC` the value was “inactive”.
Consider `N#CCCNCCC#N`, for which the molecule was classed as inactive.
To `CCCO` belongs “inactive”; to `CC/C=C\C#N`, “inactive”; to `Cc1ccc(C(C)(C)O)cc1`, “inactive”.
In the case of `Cc1cc(N)n(-c2ccccc2)n1`, the result was inactive.
For the molecule `CCCCCCCCOC(C)=O`, the call was inactive.
To `C=C1CC[C@H]2O[C@]2(C)CC[C@@H]2[C@@H]1CC2(C)C` belongs “inactive”; to `Brc1cc(Br)cc(Br)c1`, “inactive”.
Regarding `CC(C)=CC(=O)O`, the molecule was called inactive.
To `CCCCCC(=O)O[C@]1(C(C)=O)CC[C@H]2[C@@H]3CCC4=CC(=O)CC[C@]4(C)[C@H]3CC[C@@]21C` belongs “inactive”; to `CCC(=O)OC/C=C(\C)CCC=C(C)C`, “inactive”.
In the case of `CCCCCCCC(=O)N(C)C`, the molecule was classed as inactive.
For the molecule `C/C=C(\C)C(=O)OC/C=C(\C)CCC=C(C)C`, the molecule was called inactive.
On to `CC(C)COC(=O)c1ccccc1O`, for which the result was inactive.
Regarding `CC/C=C\CCOC(=O)C(C)C`, the call was inactive.
For `CC(C)(C)C1CCC(O)CC1` (configuration not stated) the value was “inactive”.
Regarding `O=C(OCc1ccccc1)c1ccccc1O`, the molecule was called inactive.
Take `CCCCOC(=O)C(C)OC(=O)CCC` (configuration not stated): the molecule was classed as inactive.
